This is a sample that favours compounds with a hit; in the whole collection about 5.4% have one here.
beta cell repl: inducers of MIN6 beta-cell proliferation, primary screen, ATP luminescence, uHTS; MIN6 cells proliferation, ATPlite luminescence, 48 h; cells starved in 0.2% serum; 100% = growth in 10% serum; proliferation, % at 10 µM; hit rate 0.29% among 330,000; AID 2380, 2010;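 active = compounds whose signal lies at least 3.5 SD above the mean of all wells on their plate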;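 note: 0% = DMSO-treated cells in low-serum medium and 100% = 10% serum control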
SMARCA2 activ: SMARCA2 (BRM) function activators, primary screen, cell-based, luminescence, high throughput. hit rate 1% among 370,000. activation, % at 9.1 µM. MG213 cells, MMTV-luciferase reporter, dexamethasone, overnight; in the data active = activation above about 7.8%;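 note: 0% = vehicle wells and 100% = reference activator wells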
Exocytosis inh: LAMP-1 surface exposure blockers, TALL-104 cells – cell-based, flow cytometry, MLPCN library, primary screen. TALL-104 LAMP-1 surface exposure; cells stimulated with thapsigargin and PMA. inhibition, % at 10 µM. hit rate 0.66% among 360,000. AID 651702, 2012;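 active = inhibition above about 55%, limit read from the data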
JMJD2C inh: inhibitors of GASC-1 histone demethylase, primary screen, biochemical, fluorescence, DELFIA europium | hit rate 0.069% among 330,000 | Lysine-specific demethylase 4C (Homo sapiens), Q9H3R0 | GST-JMJD2C(1-420) H3K9me3 demethylation | inhibition, % at 2.35 µM;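 active = more than half of a compound's replicate wells show inhibition beyond 50%, single wells judged on their own value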;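 note: signal counts dimethyl H3K9 product captured on neutravidin plate; 0% = median of DMSO wells and 100% = 0.3 times that DMSO median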
Target sequence (Q9H3R0 1-420 limits assumed): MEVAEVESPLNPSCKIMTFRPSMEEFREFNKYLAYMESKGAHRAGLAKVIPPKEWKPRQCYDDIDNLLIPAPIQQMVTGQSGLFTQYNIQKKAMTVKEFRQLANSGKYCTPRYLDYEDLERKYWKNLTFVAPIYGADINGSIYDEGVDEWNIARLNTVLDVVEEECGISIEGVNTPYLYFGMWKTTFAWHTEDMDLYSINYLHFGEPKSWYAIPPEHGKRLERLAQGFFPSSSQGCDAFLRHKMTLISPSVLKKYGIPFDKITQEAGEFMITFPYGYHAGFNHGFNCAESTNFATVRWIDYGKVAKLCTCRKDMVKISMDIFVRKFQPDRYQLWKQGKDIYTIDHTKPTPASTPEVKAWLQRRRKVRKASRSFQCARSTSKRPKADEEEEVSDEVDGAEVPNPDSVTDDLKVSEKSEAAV
M18AAP inhibitor: PfM18AAP inhibitors, malaria aminopeptidase, primary screen, biochemical, QFRET, recombinant enzyme. hit rate 1.2% among 290,000. AID 1822, 2009. M18 aspartyl aminopeptidase (Plasmodium falciparum 3D7). inhibition, % at 7.35 µM. H-Glu-NHMec fluorogenic cleavage;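 active = inhibition above the campaign mean inhibition over all tested compounds plus 3 SD, cut at about 28% in these data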;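 note: 0% = plate median of test compound wells and 100% = 2 mM ZnCl2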
ALR inh: inhibitors of human ALR sulfhydryl oxidase, primary screen, biochemical, H2O2 detection, HRP-luminol luminescence, single point. FAD-linked sulfhydryl oxidase ALR (Homo sapiens), P55789. purified ALR, DTT oxidation. inhibition, % (test concentration not listed). hit rate 3.8% among 290,000. AID 485317, 2010;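 active = mean replicate inhibition above about 79%, with every replicate also reaching it, limit read from the data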
Numbers without * were called inactive.

Screening COc1cc(/C=C2\SC(=S)N(CC(=O)O)C2=O)ccc1OS(=O)(=O)c1ccc(C)cc1 returned beta cell repl -3, SMARCA2 activ 7, Exocytosis inh -1, JMJD2C inh 3 and ALR inh 89*.
COc1ccc(-c2nc(SC(CC(=O)NCCN3CCOCC3)c3cccs3)n[nH]2)cc1 (configuration not stated) was read as beta cell repl -4, SMARCA2 activ -2, Exocytosis inh -4, JMJD2C inh -5, M18AAP inhibitor 7 and ALR inh 97*.
COC(=O)[C@]12C[C@H](CC(=O)NCCC(C)C)C(=O)N(Cc3ccco3)C1=C[C@H](C(C)C)O[C@@H]2C1CC1 was read as SMARCA2 activ -2.
For CCc1cc2c(nc1CC)CCCN2S(=O)(=O)c1ccc(F)cc1 the results were SMARCA2 activ 0.
Nc1nc(N)nc(-c2ccc([N+](=O)[O-])o2)n1 was read as SMARCA2 activ 1 and Exocytosis inh 7.
CCN(C)C(=O)CNc1nnnn1-c1ccccc1 was read as SMARCA2 activ -1.
For Cc1ccccc1NC(=O)CSc1nnc(C)c(=O)[nH]1 the results were beta cell repl -2, SMARCA2 activ -2, Exocytosis inh -8, JMJD2C inh 2, M18AAP inhibitor -4 and ALR inh -7.
For CCCC(=O)NNC(=O)c1ccoc1C the results were beta cell repl 0, SMARCA2 activ -3, Exocytosis inh -2, JMJD2C inh -7, M18AAP inhibitor -2 and ALR inh -1.
For COc1ccc(C(=O)c2[nH]c(N)c(C(=O)NCCc3c[nH]c4ccccc34)c2-c2ccccc2C(F)(F)F)cc1 the results were SMARCA2 activ -8.
Screening CC(=O)c1ccc(N2CCN(C(=S)NCc3ccco3)CC2)cc1 returned beta cell repl -3, SMARCA2 activ -3, Exocytosis inh -1, JMJD2C inh -21, M18AAP inhibitor 2 and ALR inh -15.
Nc1cc([N+](=O)[O-])ccc1Nc1ccccc1 was read as beta cell repl -2, SMARCA2 activ 1, Exocytosis inh -3, JMJD2C inh -3, M18AAP inhibitor 12 and ALR inh 99*.
`COc1cc2sc3cc(NCCCN4CCOCC4)ccc3c(=O)c2cc1OC` gave beta cell repl -3, SMARCA2 activ 7, Exocytosis inh -3, JMJD2C inh 9 and ALR inh 99*.
Screening Cc1cccc(N/N=C/c2ccc(C)s2)c1 returned beta cell repl -3, SMARCA2 activ 4, Exocytosis inh 61*, JMJD2C inh 13, M18AAP inhibitor 22 and ALR inh -12.
O=C(Nc1ccc(-c2n[nH]c(=S)o2)cc1)c1ccccc1Br was read as beta cell repl -2, SMARCA2 activ -1, Exocytosis inh 5, JMJD2C inh 4, M18AAP inhibitor 2 and ALR inh 86*.
Screening CCN1CCN(c2ccc(S(=O)(=O)N3CCCCC3)cc2NC(=O)/C=C/c2ccc(OC)c(OC)c2)CC1 returned beta cell repl -7, SMARCA2 activ 6, Exocytosis inh 17, JMJD2C inh 8 and ALR inh -30.
For Cc1ccccc1CN(c1ccc(C(=O)NCc2cccnc2)cc1)S(C)(=O)=O the results were beta cell repl -2, SMARCA2 activ -2, Exocytosis inh 0, JMJD2C inh 8, M18AAP inhibitor -3 and ALR inh 96*.
Cc1nn(CC(O)c2ccccc2)c(C)c1Br (configuration not stated) was read as beta cell repl 2, SMARCA2 activ 2, Exocytosis inh -2, JMJD2C inh -5, M18AAP inhibitor -4 and ALR inh -27.
For N#Cc1ccccc1Cn1cc(/C=C/[N+](=O)[O-])c2ccccc21 the results were beta cell repl 0, SMARCA2 activ -3, Exocytosis inh 61*, JMJD2C inh 1, M18AAP inhibitor -2 and ALR inh 15.
Cc1cccc(N2CCN(C(=O)CCCn3c(=O)[nH]c4ccsc4c3=O)CC2C)c1 (configuration not stated) was read as beta cell repl 0, SMARCA2 activ -1, Exocytosis inh 28, JMJD2C inh 0, M18AAP inhibitor 1 and ALR inh 98*.
`O=C1CC2c3cc(-c4cc5ccccc5o4)ccc3CCN2C(=O)CN1Cc1ccccc1` (configuration not stated) gave SMARCA2 activ -5.
CC(CCc1ccccc1)NC(=O)C(Cc1ccccc1)NS(=O)(=O)c1cccs1 (configuration not stated) was read as beta cell repl -2, SMARCA2 activ -5, Exocytosis inh 0, JMJD2C inh 5, M18AAP inhibitor 1 and ALR inh -3.
COC(=O)[C@]12C[C@H](CC(=O)NCC3CCCCC3)C(=O)N(Cc3ccc(Cl)cc3Cl)C1=C[C@H](C1CCCC1)O[C@@H]2C was read as SMARCA2 activ -3.
CC(C)CN1C(=O)C[C@]2(C(=O)N(C)c3ccc(NC(=O)C(C)(C)C)cc32)C1c1ccccc1 (some centres not stated) was read as SMARCA2 activ -2.
`O=C(C1CCCN1S(=O)(=O)c1ccccc1[N+](=O)[O-])N1CCc2ccccc2C1` (configuration not stated) gave SMARCA2 activ -2.
Screening Cc1cccc(C)c1NC(=O)c1sccc1SCc1cccc(C(F)(F)F)c1 returned beta cell repl -6, Exocytosis inh 66*, JMJD2C inh 16, M18AAP inhibitor 2 and ALR inh -4.
For Cc1cc(/C=C2/C(=N)N3C(c4ccccc4)=CSC3=NC2=O)c(C)n1-c1ccc(Cl)cc1 the results were SMARCA2 activ -2 and Exocytosis inh 60*.
Screening O=C(O)CCC(=O)Nc1ccc(C(=O)OCC(=O)c2ccc(Cl)cc2Cl)cc1 returned beta cell repl 1, SMARCA2 activ 3, Exocytosis inh -2, JMJD2C inh -1, M18AAP inhibitor 2 and ALR inh 96*.
Screening N#CC1(NC(=O)COC(=O)c2cc(O)c3ccccc3c2O)CCCCC1 returned beta cell repl -7, Exocytosis inh 61*, JMJD2C inh 2 and ALR inh 2.

Screens deposited in PubChem by several laboratories.
